# Assay results: PubChem BioAssay
# System: Fibrinogen (Alexa647-labelled)
# Experiment: fibrinogen binders on compound microarrays, profiling panel, artefact control for SMM control-protein annotation, biochemical, small-molecule microarray, 635/667 nm fluorescence (AID 1131);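 further: z-score merges 667 nm fluorescence with per-spot signal-to-noise over triplicate slides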
# Details: fibrinogen-A647 binding fluorescence, higher = more signal
row,SMILES,composite z-score
1,C=CCC(OC(C)=O)[C@@H]1[C@@H](N(Cc2cccc3ccccc23)C(=O)c2ccc(C)cc2)c2cc(OCCCO)ccc2N1C(=O)Cc1ccc2ccccc2c1 (stereo not given in full),0.535
2,COC(=O)C1(CC(C)C)C=C2C(=C(C)C(=O)C2C)CN1 (stereo not given),-0.423
3,COC(=O)[C@@]1(Cc2ccc(F)cc2)[C@H]2c3cc(C(=O)N4CCCC4)n(C[C@H](O)CO)c3C[C@H]2CN1C(=O)c1ccccc1,1.01
4,COC(=O)C(CC#Cc1ccc2c(c1)[C@]1(C(=O)N2)[C@H](C(=O)NC[C@H](O)c2ccccc2)[C@H]2C(=O)O[C@H](c3ccccc3)[C@H](c3ccccc3)N2[C@@H]1c1ccc(O)cc1)C(=O)OC,-0.906
5,CC(C)c1ccc(NN2C(C(O)C3CCCCC3)C=CC3C(=O)N(c4ccccc4)C(=O)C32)cc1 (stereo not given),0.987
6,CN(C)C(=O)[C@]1(CCS(=O)(=O)c2ccccc2)N=C(c2ccc(OCCCO)cc2)O[C@@H]1c1ccccc1CN=[N+]=[N-],0.994
7,COc1ccc(C(=O)Nc2cccc(CN3C(=O)[C@]4(O[C@H](CC(=O)N(CCO)Cc5ccccc5)[C@@H]([Si](C)(C)c5ccc(OC)cc5)[C@@H]4C)c4ccccc43)c2)cc1,0.334
8,C=CCNC(=O)[C@@H]1[C@H]2C(=O)O[C@H](c3ccccc3)[C@H](c3ccccc3)N2[C@H](c2ccc(O)cc2)[C@@]12C(=O)N(C(=O)OCCOC)c1ccc(C#CCC(C(=O)OC)C(=O)OC)cc12,0.271
9,C=CCNC(=O)[C@H]1[C@@H]2C(=O)O[C@@H](c3ccccc3)[C@@H](c3ccccc3)N2[C@@H](c2ccc(OCCO)cc2)[C@]12C(=O)N(C(=O)OCCOC)c1ccc(C#CCNC(N)=O)cc12,0.811
10,COC(=O)[C@@]1(Cc2ccc(OC)cc2)[C@@H]2[C@@H](CC(=O)[C@H]2CC(=O)C(=O)N(C)C)CN1C(=O)c1ccccc1,1
11,CC(C)N1C(=O)[C@@]2(Cc3ccccc31)c1ccccc1C(=O)N(Cc1ccccc1C(F)(F)F)[C@H]2c1ccc(CO)cc1,-0.0628
12,COc1ccc(C#Cc2ccc3c(c2)[C@]2(C(=O)N3)[C@H](c3ccccc3OCCO)N3[C@H](c4ccccc4)[C@H](c4ccccc4)OC(=O)[C@H]3[C@@H]2C(=O)NC[C@H](O)c2ccccc2)cc1,0.848
13,O=C1O[C@H](c2ccccc2)[C@H](c2ccccc2)N2[C@H]1[C@@H](C(=O)O)[C@]1(C(=O)Nc3ccccc31)[C@H]2c1ccc(OCCO)cc1,0.438
14,Cc1ccc(S[C@]2(C(=O)NCCN3CCOCC3)CC(=O)N(C(C)C)[C@@H]2c2ccc(CO)cc2I)cc1,-1.09
15,COc1ccc([Si](C)(C)[C@H]2[C@H](CC(=O)N(CCO)Cc3ccccc3)O[C@@]3(C(=O)N(c4ccccc4)c4ccccc43)[C@@H]2C)cc1,0.743
16,CN1C(=O)C2C=CC(C(O)c3ccc(I)cc3)N(N(c3ccccc3)c3ccccc3)C2C1=O (stereo not given),0.25
17,C=CCC(OC(C)=O)[C@@H]1[C@@H](N(Cc2ccc(-c3ccccc3)cc2)C(=O)Cc2ccc(OC)cc2)c2cc(OCCCO)ccc2N1C(=O)Cc1ccc(OC)cc1 (stereo not given in full),0.513
18,Cc1ccc(S[C@]2(C(=O)NC(C)C)CC(=O)N(Cc3ccccc3)[C@@H]2c2ccc(CO)cc2)cc1,-1.36
19,C=CCNC(=O)[C@H]1[C@@H]2C(=O)O[C@@H](c3ccccc3)[C@@H](c3ccccc3)N2[C@@H](c2ccc(OCCO)cc2)[C@]12C(=O)N(C(=O)OCCOC)c1ccc(C#CCC(C(=O)OC)C(=O)OC)cc12,0.94
20,CCCCCN1CC=CC23O[C@@H]4/C=C\CCCOC(=O)C4[C@H]2C(=O)N(CCO)[C@@H]3C1=O (stereo not given in full),-0.728
21,CN1C2C=C(c3ccc(CO)cc3)C(C3C(=O)N(C(N)=O)C(=O)C32)C1C1CC1 (stereo not given),0.586
22,Cc1ccc(S(=O)(=O)N2[C@@H](c3ccccc3)C(C(=O)O)=C[C@H]2C(C)(C)C)cc1,0.651
23,C=C(C(=O)CC[C@@H](OC(=O)c1ccccc1-c1ccccc1C(=O)O)c1ccc(CO)o1)C(C)C,0.876
24,COC(=O)[C@@]1(Cc2ccc(F)cc2)[C@@H]2C(=CC(=O)[C@H]2CC(=O)C(=O)N2CCCC2)CN1C(=O)c1ccccc1,0.998
25,COC(=O)C(CC#Cc1ccc2c(c1)[C@]1(C(=O)N2)[C@H](C(=O)N2CCCCCCC2)[C@H]2C(=O)O[C@H](c3ccccc3)[C@H](c3ccccc3)N2[C@@H]1c1ccc(OCCO)cc1)C(=O)OC,0.943
26,C=CC[C@H](OC(=O)Nc1ccc(SC)cc1)c1ccc(O)c(F)c1,-0.0381
27,Cc1cccc([C@H]2C[C@H]3C(Br)=C[C@@]2(CO)C(=O)[C@]32CO2)c1,-1.05
28,C=C(CCCC)C(=O)CC[C@H](OC(=O)c1ccccc1-c1ccccc1C(=O)O)c1cccc(OCCO)c1,-0.435

# Target: Follistatin (Homo sapiens) (UniProt P19883)
# Experiment: follistatin binders on small-molecule microarrays, primary screen, biochemical, small-molecule microarray, 635/667 nm fluorescence (AID 1132)
# Details: FST binding, 635 nm fluorescence, higher = more signal
# Follistatin (Homo sapiens), sequence (P19883 whole entry, looked up): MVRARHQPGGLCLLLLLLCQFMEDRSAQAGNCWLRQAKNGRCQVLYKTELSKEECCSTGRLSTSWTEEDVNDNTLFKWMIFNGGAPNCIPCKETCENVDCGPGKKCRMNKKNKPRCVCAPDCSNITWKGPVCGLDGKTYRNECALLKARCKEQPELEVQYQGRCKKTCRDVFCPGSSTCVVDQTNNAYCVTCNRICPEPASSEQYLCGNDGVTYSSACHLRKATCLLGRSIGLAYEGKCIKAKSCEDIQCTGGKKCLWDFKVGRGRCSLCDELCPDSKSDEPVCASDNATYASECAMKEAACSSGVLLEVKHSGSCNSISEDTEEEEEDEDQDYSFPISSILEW
row,SMILES,composite z-score
1,CCOC(=O)C1=CC[C@@H](c2ccccc2)N(S(=O)(=O)c2ccc(C)cc2)[C@@H]1C#N,0.351
2,C=CCN1C(=O)[C@]2(O[C@H](CCO)[C@@H]([Si](C)(C)c3ccc(OC)cc3)[C@@H]2C)c2cc(N3C(=O)c4ccccc4Oc4ccccc43)ccc21,0.157
3,C=CCOC(=O)[C@H]1[C@@H]2C(=O)O[C@@H](c3ccccc3)[C@@H](c3ccccc3)N2[C@@H](c2ccc(OCCOC(=O)[C@H]3C[C@H]4C(=O)NCC(=O)N4[C@H]3c3ccc(O)cc3)cc2)[C@]12C(=O)Nc1ccccc12,1.44
4,C=CCOC(=O)[C@H]1[C@@H]2C(=O)O[C@@H](c3ccccc3)[C@@H](c3ccccc3)N2[C@@H](c2ccc(OCCOC(=O)[C@@H]3C[C@@H]4C(=O)N[C@@H](Cc5ccccc5)C(=O)N4[C@@H]3c3ccc(O)cc3)cc2)[C@]12C(=O)Nc1ccc(I)cc12,1.4
5,CC(C)[Si](C#Cc1ccccc1)(O[C@H](c1ccccc1)c1cn(Cc2ccccc2)nn1)C(C)C,1.11
6,O=C(NCCN1CCOCC1)[C@@H]1c2ccccc2C(=O)N(CC23CC4CC(CC(C4)C2)C3)[C@H]1c1ccc(CO)cc1,0.99
7,O=C1O[C@@H](c2ccccc2)[C@@H](c2ccccc2)N2[C@@H](c3ccccc3OCCO)[C@]3(C(=O)Nc4ccc(C#CC5(O)CCCCCC5)cc43)[C@@H](C(=O)N3CCCCCCC3)[C@H]12,1.58
8,CCOC(=O)C[C@H]1[C@H](OC(=O)c2ccc(-c3ccccc3)cc2)[C@@H](NC(=O)C2CCCCC2)c2cc(OCCCO)ccc2N1C(=O)Cc1ccc(OC)cc1,0.2
9,C=CCC(OC(C)=O)[C@@H]1[C@@H](N(Cc2cccc3ccccc23)C(=O)c2ccc(C)cc2)c2cc(OCCCO)ccc2N1C(=O)Cc1ccc2ccccc2c1 (stereo not given in full),0.142
10,COC(=O)C1(CC(C)C)C=C2C(=C(C)C(=O)C2C)CN1 (stereo not given),0.901
11,COC(=O)[C@@]1(Cc2ccc(F)cc2)[C@H]2c3cc(C(=O)N4CCCC4)n(C[C@H](O)CO)c3C[C@H]2CN1C(=O)c1ccccc1,-0.266
12,COC(=O)C(CC#Cc1ccc2c(c1)[C@]1(C(=O)N2)[C@H](C(=O)NC[C@H](O)c2ccccc2)[C@H]2C(=O)O[C@H](c3ccccc3)[C@H](c3ccccc3)N2[C@@H]1c1ccc(O)cc1)C(=O)OC,0.276
13,CC(C)c1ccc(NN2C(C(O)C3CCCCC3)C=CC3C(=O)N(c4ccccc4)C(=O)C32)cc1 (stereo not given),0.946
14,CN(C)C(=O)[C@]1(CCS(=O)(=O)c2ccccc2)N=C(c2ccc(OCCCO)cc2)O[C@@H]1c1ccccc1CN=[N+]=[N-],0.983
15,COc1ccc(C(=O)Nc2cccc(CN3C(=O)[C@]4(O[C@H](CC(=O)N(CCO)Cc5ccccc5)[C@@H]([Si](C)(C)c5ccc(OC)cc5)[C@@H]4C)c4ccccc43)c2)cc1,0.959
16,C=CCNC(=O)[C@@H]1[C@H]2C(=O)O[C@H](c3ccccc3)[C@H](c3ccccc3)N2[C@H](c2ccc(O)cc2)[C@@]12C(=O)N(C(=O)OCCOC)c1ccc(C#CCC(C(=O)OC)C(=O)OC)cc12,1.13
17,C=CCNC(=O)[C@H]1[C@@H]2C(=O)O[C@@H](c3ccccc3)[C@@H](c3ccccc3)N2[C@@H](c2ccc(OCCO)cc2)[C@]12C(=O)N(C(=O)OCCOC)c1ccc(C#CCNC(N)=O)cc12,1.37
18,COC(=O)[C@@]1(Cc2ccc(OC)cc2)[C@@H]2[C@@H](CC(=O)[C@H]2CC(=O)C(=O)N(C)C)CN1C(=O)c1ccccc1,0.594
19,CC(C)N1C(=O)[C@@]2(Cc3ccccc31)c1ccccc1C(=O)N(Cc1ccccc1C(F)(F)F)[C@H]2c1ccc(CO)cc1,0.902
20,COc1ccc(C#Cc2ccc3c(c2)[C@]2(C(=O)N3)[C@H](c3ccccc3OCCO)N3[C@H](c4ccccc4)[C@H](c4ccccc4)OC(=O)[C@H]3[C@@H]2C(=O)NC[C@H](O)c2ccccc2)cc1,1.27
21,O=C1O[C@H](c2ccccc2)[C@H](c2ccccc2)N2[C@H]1[C@@H](C(=O)O)[C@]1(C(=O)Nc3ccccc31)[C@H]2c1ccc(OCCO)cc1,0.496
22,Cc1ccc(S[C@]2(C(=O)NCCN3CCOCC3)CC(=O)N(C(C)C)[C@@H]2c2ccc(CO)cc2I)cc1,-0.453
23,COc1ccc([Si](C)(C)[C@H]2[C@H](CC(=O)N(CCO)Cc3ccccc3)O[C@@]3(C(=O)N(c4ccccc4)c4ccccc43)[C@@H]2C)cc1,1.1
24,CN1C(=O)C2C=CC(C(O)c3ccc(I)cc3)N(N(c3ccccc3)c3ccccc3)C2C1=O (stereo not given),0.524
25,C=CCC(OC(C)=O)[C@@H]1[C@@H](N(Cc2ccc(-c3ccccc3)cc2)C(=O)Cc2ccc(OC)cc2)c2cc(OCCCO)ccc2N1C(=O)Cc1ccc(OC)cc1 (stereo not given in full),0.7
26,Cc1ccc(S[C@]2(C(=O)NC(C)C)CC(=O)N(Cc3ccccc3)[C@@H]2c2ccc(CO)cc2)cc1,-1.15
27,C=CCNC(=O)[C@H]1[C@@H]2C(=O)O[C@@H](c3ccccc3)[C@@H](c3ccccc3)N2[C@@H](c2ccc(OCCO)cc2)[C@]12C(=O)N(C(=O)OCCOC)c1ccc(C#CCC(C(=O)OC)C(=O)OC)cc12,1.27
